“And” between values parts separate entries of the source, which are not always exact repeats. Equal entries are not always repeated. Inconclusive results are not listed. The source made the active and inactive calls. Unless noted, cut-off not given; nearly all actives show AC50 up to about 26 µM.

The nature of assay [1]: growth inhibition of DIPG glioma cells, dose response, cell-based, SU-DIPG-XVII, MIPE5.0, CellTiter-Glo, qHTS (AID 1347060).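 On AC50: cells exposed to compound for 48 hours before viability readout.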 To be noted: SU-DIPG-XVII viability, CellTiter-Glo ATP luminescence. For orientation: ATP-based viability assays read luminescence as a measure of living cells.
A short description of assay [2]: growth inhibition of DIPG glioma cells, dose response, cell-based, SU-DIPG-XIII, MIPE5.0, CellTiter-Glo, qHTS (AID 1347064; cut-off not given, nearly all actives have AC50 up to about 23 µM;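 on AC50: cells exposed to compound for 48 hours before the viability read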). The conditions noted are these: SU-DIPG-XIII viability, CellTiter-Glo ATP luminescence.
The nature of assay [3]: viability loss in pontine glioma line – cell-based, SU-DIPG-XXV, MIPE5.0, CellTiter-Glo, qHTS, dose response (AID 1347065).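 Further: cells exposed to compound for 48 hours before ATP readout.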 The conditions noted are these: CellTiter-Glo ATP luminescence.
Assay [4] is described as follows: JHH-DIPG-1 glioma cell viability, MIPE5.0 library, CellTiter-Glo luminescence, qHTS (AID 1347067).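 Further: cells exposed to compound for 48 hours before readout.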 To be noted: JHH-DIPG-1 glioma viability, CellTiter-Glo ATP luminescence.
The nature of assay [5]: SU-DIPG-XXV glioma cell viability, MIPE5.0 library, qHTS (AID 1347068; cut-off not given, nearly all actives have IC50 up to about 30 µM;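 on IC50: cells exposed to compound for 48 hours before viability readout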). On the technique in general: qHTS replaces the single test concentration by a dilution series.
Assay [6] in a line: growth inhibition of DIPG glioma cells, dose response, cell-based, JHH-DIPG-1, MIPE4.0, CellTiter-Glo, qHTS (AID 1347062; cut-off not given, nearly all actives have AC50 up to about 27 µM;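 on AC50: cells exposed to compound for two days before readout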). To be noted: JHH-DIPG-1 viability, CellTiter-Glo ATP luminescence.
Assay [7] can be described thus: SU-DIPG-VI glioma cell viability, MIPE4.0 library, CellTiter-Glo luminescence, qHTS (AID 1347066; cut-off not given, nearly all actives have AC50 up to about 30 µM;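 further: cells exposed to compound for 48 hours before readout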). The conditions noted are these: CellTiter-Glo ATP luminescence.
The nature of assay [8]: growth inhibition of DIPG glioma cells, dose response, cell-based, SU-DIPG-IV, MIPE4.0, CellTiter-Glo, qHTS (AID 1347063; cut-off not given, nearly all actives have AC50 up to about 30 µM;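 further: compound exposure lasted 48 hours before the viability readout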). The conditions noted are these: SU-DIPG-IV viability, CellTiter-Glo ATP luminescence.
Assay [9] is described as follows: growth inhibition of DIPG glioma cells, dose response, cell-based, SU-DIPG-XIII, MIPE4.0, CellTiter-Glo, qHTS (AID 1347061; cut-off not given, nearly all actives have AC50 up to about 37 µM;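 further: cells exposed to compound for 48 hours before readout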). The conditions noted are these: SU-DIPG-XIII viability, CellTiter-Glo ATP luminescence.
Assay [10] is described as follows: sensitizers of A549 cells to miR-34 induction, primary screen, imaging, A549 dox-inducible miR-34, nuclei and caspase counts (AID 1347080;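 active means compounds whose cell count with miR-34 switched on is under 0.7 times the count with it off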). To be noted: A549 miR-34 inducible, Hoechst nuclei count, 48 h.
A short description of assay [11]: survival rescue of mitochondrial mutant cells in low glucose, primary screen, MELAS cybrids, Rieske KO mouse fibroblasts, CellTiter-Glo (AID 1508586;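 active means mean z-score across replicates of 1.96 or higher in either the MELAS or the Rieske mutant cell line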;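 further: z relative to plate mean and SD of compound and empty wells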).

With `COC(=O)[C@@]12OC[C@]34[C@H]([C@@H](O)[C@@H]1O)[C@@]1(C)CC(=O)C(O)=C(C)[C@@H]1C[C@H]3OC(=O)[C@H](OC(=O)/C=C(\C)C(C)C)[C@@H]24`, the AC50 (usually the midpoint of the concentration-response curve, whichever way the signal moves) in assay [1] was 0.0295 µM (active); in [2], 0.059 µM (active); in assay [3] it was 10.5 nM (active); in [4], 0.0525 µM (active). Further, in [5], the IC50 (commonly the concentration at which inhibition is half-maximal) is 5.9 µM (active).
On to `Cn1c(CCCCCCC(=O)NO)nc2cc(N(CCCl)CCCl)ccc21`, for which the AC50 in assay [1] and in assay [4] was 9.34 µM (active) in each case. The compound was called inactive in assay [5].
In the case of `c1ccc2c(CN3CCNCC3)cccc2c1`, the call in [1], in assay [6], in assay [2], in assay [3], in assay [7] and in [4] was inactive.
On to `CN1C(=O)[C@@H](NC(=O)[C@H](CCC(F)(F)F)[C@H](CCC(F)(F)F)C(N)=O)N=C(c2ccccc2)c2ccccc21`, for which the compound was called inactive in [1], in assay [2], in assay [3], in assay [4] and in assay [5].
`O=C(CBr)N1CC([N+](=O)[O-])([N+](=O)[O-])C1`: the outcome in assay [1], in assay [3] and in assay [5] was inactive.
For `C/C1=C/C[C@@H](/C(C)=C/c2csc(C)n2)OC(=O)C[C@H](O)C(C)(C)C(=O)[C@H](C)[C@@H](O)[C@@H](C)CCC1`, the AC50 in assay [1] is 0.00296 µM (active); in [3], 4.17 nM (active).
With `COc1cc(C(=O)N2CC[C@@H](O)[C@@H](N)C2)cc2nc(-c3cc4ccccc4n3CC3CC3)n(C)c12`, the AC50 is 23.5 µM (active) in assay [1], 23.5 µM (active) in assay [2], 29500 nM (active) in assay [3] and 23.5 µM (active) in [4].
For the compound `CC(=O)OC[C@H]1O[C@@H]([S-])[C@H](OC(C)=O)[C@@H](OC(C)=O)[C@@H]1OC(C)=O.CC[PH+](CC)CC.[Au]`, the AC50 in assay [1] is 1.05 µM (active); in assay [2], 1.66 µM (active); in assay [3] it was 1180 nM (active); in [4], 1.32 µM (active). Also, the half-inhibitory concentration (IC50) in assay [5] was 2.63 µM (active).
Turning to `Cc1[nH]ncc1-c1cc2nc([C@@H]3CC4CCN3CC4)[nH]c(=O)c2s1`, the values for the AC50 in [1], in assay [3] and in [4] were 18.6 µM (active), 16600 nM (active) and 14.8 µM (active), respectively. The IC50 in assay [5] was 23.5 µM (active).
As to `O=c1[nH]c2ccc(Cl)cc2c(N[C@@H]2CN3CCC2CC3)c1-c1nc2ccccc2[nH]1`, the half-maximal activity concentration (AC50) in assay [1] is 2.63 µM (active); in assay [6] it was 1.87 µM (active); in [8], 1.66 µM (active); in assay [2] it was 3.32 µM (active); in [3] it was 3720 nM (active); in [4], 3.32 µM (active). The IC50 in assay [5] is 8.33 µM (active).
For `CN(C)c1cc2c(cc1Sc1nc3c(N)nccc3n1CCNCC(C)(C)C)OCO2`, the AC50 was 0.59 µM (active) in assay [1], 1.32 µM (active) in assay [2], 661 nM (active) in assay [3] and 1.32 µM (active) in assay [4]. The concentration for half-maximal inhibition (IC50) in [5] was 2.95 µM (active).
Take `COc1ccc2c(c1)CN(C)CC2c1ccc(Cl)c(Cl)c1` (stereo not given): the call in [9] was inactive.
With `C=C(C)[C@@H]1CCC(C)=C[C@H]1c1c(O)cc(CCCCC)cc1O`, the values for the AC50 in assay [1], in [2] and in assay [4] were 26.3 µM (active), 23.5 µM (active) and 23.5 µM (active), respectively.
Regarding `O=C(O)CNC(=O)C1C(=O)N(C2CCCCC2)C(=O)N(C2CCCCC2)C1=O`, the AC50 in assay [1] was 20.9 µM (active). In addition, the call in assay [2], in assay [3] and in assay [5] was inactive.
Consider `CN1[C@@H]2CC(O)C[C@H]1[C@@H]1O[C@@H]12` (stereo not given in full), for which the call in [1], in [2], in [3], in assay [4] and in [5] was inactive. Moreover, the half-maximal activity concentration (AC50) in [8] and in assay [7] was 16.6 µM (active) in each case. Further, the fold change is 0.909 (inactive) and 0.934 (inactive) in assay [10] (stronger effect = lower value, cell number ratio, induced over uninduced); 0.912 and 0.808 in [10] (measured here: relative caspase fold change +Dox/-Dox). The cell count in [10] (measured here: total cells with miR-34 induction, stronger effect = lower value) is 8400 and 9480; in assay [10] (measured here: total cells without miR-34 induction), 9240 and 10200. Further, the z-score in assay [11] (MELAS cybrid survival, CellTiter-Glo 48 h, stronger effect = higher value) is -0.234 (inactive) and -0.344 (inactive); in assay [11] (Rieske KO mouse fibroblast survival, CellTiter-Glo 72 h), -0.606 and 0.658.
On to `COc1cc(C)[nH]c(=O)c1CNC(=O)c1c(C)n([C@H](C)C2CCN(CC(F)(F)F)CC2)c2ccccc12`, for which the compound was classed as inactive in assay [1], in assay [3] and in [4].
For the compound `COc1cc(C)[nH]c(=O)c1CNC(=O)c1c(C)n([C@H](C)C2CCOCC2)c2ccccc12`, the call in assay [1], in assay [2], in assay [3] and in assay [4] was inactive.
With `C[C@@H]1CC[C@@]2(OC1)O[C@H]1C[C@H]3[C@@H]4CC=C5C[C@@H](O[C@@H]6O[C@H](CO)[C@@H](O[C@@H]7O[C@@H](C)[C@H](O)[C@@H](O)[C@H]7O)[C@H](O)[C@H]6O[C@@H]6O[C@@H](C)[C@H](O)[C@@H](O)[C@H]6O)CC[C@]5(C)[C@H]4CC[C@]3(C)[C@H]1[C@@H]2C`, the concentration at half-maximal activity (AC50) in assay [1] is 0.661 µM (active); in assay [6] it was 2.35 µM (active); in [8] it was 0.833 µM (active); in [2] it was 0.148 µM (active); in assay [3], 468 nM (active); in [7], 5.26 µM (active). Also, in assay [4], the AC50 is 0.742 µM (active). Also, the half-maximal inhibitory concentration (IC50) in assay [5] was 3.72 µM (active).

These data come from PubChem BioAssay.
